# According to PubChem BioAssay (NCI):
# About 79,000 compounds went through this panel and 15% of them were active in at least one assay; those are over-represented in the sample as a whole. Active and inactive are the calls of the source. No stated cut-off is given here; in the data, active means growth inhibition above about 70%; inactive means the rest.
# Assay: NCI Yeast Anticancer Drug Screen. Data for the mlh1 rad18 strain (AID 175)
# Details: S. cerevisiae mlh1 rad18 strain growth inhibition; at 50.0 µM; stronger effect = higher value
# Outline: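 In this whole-cell yeast screen, a strain with altered DNA damage repair is challenged with compound, and its growth is measured against matched vehicle-treated controls.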
row,Structure (SMILES),growth inhibition
1,O=C(O)C(Sc1ccccc1)c1ccccc1 (stereo not given),-21.6% (inactive)
2,NC(Cc1ccc(S(=O)(=O)O)cc1)C(=O)NC(Cc1ccc(S(=O)(=O)O)cc1)C(=O)NC(Cc1ccc(S(=O)(=O)O)cc1)C(=O)O (stereo not given),-8.2% (inactive)
3,COc1ccc(CCNC(=O)CCC2CCN(CCc3ccc(OC)c(OC)c3)CC2)cc1OC,3.6% (inactive)
4,OC1(c2ccccc2)C(c2ccccc2)=C(c2ccccc2)C(c2ccc(CCCCCCCCc3ccc(C4=C(c5ccccc5)C(O)(c5ccccc5)C(c5ccccc5)=C4c4ccccc4)cc3)cc2)=C1c1ccccc1 (stereo not given),-9.15% (inactive)
5,S=C(c1ccccc1)N1CCCCC1,4.05% (inactive)
6,N#CC1(Cl)CC2CC1C1N=NN(c3ccccc3)C21 (stereo not given),0.75% (inactive)
7,Fc1ccc2nncc(SCc3ccc(Cl)c(Cl)c3)c2c1,-2.05% (inactive)
8,CON(C)C(C#N)=C(C#N)C#N,25.2% (inactive)
9,CCC(/C(=N/NC(=O)C[N+](C)(C)C)c1ccccc1)C1OC(=O)c2ccccc21 (stereo not given),18.4% (inactive)
10,N#Cc1ccc(NN=NCCOCCCl)cc1,23.6% (inactive)
11,Nc1nc(N)nc(C2C=CCCC2)n1 (stereo not given),-18.1% (inactive)
12,COC(=O)NS(=O)(=O)C1=Cc2cccc3cccc1c23,8.4% (inactive)
13,CCCN1C(=O)c2cc(=O)n(Cc3ccccc3)c(O)c2C1C (stereo not given),13.8% (inactive)
14,O=C1CCC(=O)N2C(=O)CCC(=O)N12,3.45% (inactive)
15,COC(=O)CC/C=N/NC(N)=O,-4.05% (inactive)
16,BrC1=C(c2ccccc2)C2CCCCC2C1(Br)c1ccccc1 (stereo not given),98% (active)
17,CC(C)CCC(=S)N1CCN(c2ccccc2)CC1,-17.4% (inactive)
18,CCCCNC(=O)Oc1c(Cl)cc(Cl)c(Cl)c1[N+](=O)[O-],21.2% (inactive)
19,[N-]=[N+]=Nc1nc2c(N)ncnc2n1C1OC(CO)C(O)C1O (stereo not given),20.9% (inactive)
20,Cc1ccccc1OCC1COCN(C(C)(C)CO)CO1 (stereo not given),16.8% (inactive)

row,Structure (SMILES),growth inhibition
1,O=C1c2ccccc2CC12Cc1cc3c(cc1C2=O)CCC3 (stereo not given),18.9% (inactive)
2,Brc1ccccc1/C=N\N=C\c1ccccc1Br,5.35% (inactive)
3,O=C(CC1NCCS1)OCc1ccc(Br)cc1 (stereo not given),50% (inactive)
4,CCCCCCCC(N)=O,-10.3% (inactive)
5,CN(C)NC(=O)CC#N,2.75% (inactive)
6,Cc1ccc2c(c1)C(C(C)C)CCC2(C)C (stereo not given),0.7% (inactive)
7,CC(=O)NC(C=O)C(O)C(O)C(O)C(=O)O (stereo not given) (tested in a mixture with another compound),-4.9% (inactive)
8,CCS(=O)(=O)C(S(C)(=O)=O)S(=O)(=O)C(C)C (stereo not given),14% (inactive)
9,CN1CCC2(C1)C1CC3CC(C1)CC2C3 (stereo not given),-9.35% (inactive)
10,Cn1c(CC(O)(C(F)(F)Cl)C(F)(F)Cl)cc(=O)n1-c1ccccc1,7.2% (inactive)
11,CC(=O)NC1c2ccccc2Oc2c(C)cccc21 (stereo not given),2.6% (inactive)
12,C[C@@]1(NC(=O)Cc2ccccc2)C(=O)N2CCS[C@@]21c1ccccc1,1.95% (inactive)
13,CC(C)CCCC(C)C1CCC2C3C(=O)C=C4CC(OC(=O)CCC(C)C)CCC4(C)C3CCC12C (stereo not given),0.25% (inactive)
14,CN(CC(=O)O)C(=N)N,-9.2% (inactive)
15,OCCOc1ccc(Cl)cc1Cl,9.05% (inactive)
16,COc1cc([N+](=O)[O-])cc(C(C)=O)c1O,38.5% (inactive)
17,CCn1ncc2ccc(N(CO)CO)cc21,4.1% (inactive)
18,Cn1c(=O)c2c(-c3ccccc3)onc2n(C)c1=O,44.8% (inactive)
19,Cn1c(=O)[nH]nc(Br)c1=O,-24.9% (inactive)
20,[N-]=[N+]=NC1CC(n2cc(Cc3ccccc3)c(N)nc2=O)OC1CO (stereo not given),-7.05% (inactive)
